Measured values: the supplement of paper PMC10849652
Of roughly 7,900 targets only a part is listed; those with a hit were picked by preference. About 0.6% of all pairs of compound and target were hits. Values without a mark were called inactive.

Legend:
Assay in all cases: log2 fold change, soluble protein after heating vs DMSO (PISA); higher = thermal stabilisation; K562 cells, 10 uM, 30 min; active = over 0.2 and 3.5 SD of the protein, either way, in both replicates (recomputed)
[1] = compound: Cc1ccc(NC(=O)c2ccc(CN3CC[C@H](N(C)C)C3)c(C(F)(F)F)c2)cc1Nc1nccc(-c2cncnc2)n1 [bafetinib]
In short: (§1)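 K562 cells (2×10^6 cells/mL) were treated with 10 μM compound for 30 min, and aliquots were heated for 3 min over 48°C-58°C. Pooled aliquots were extracted in PBS with 0.5% NP-40 at 4°C, and the supernatant after 21,000xg for 90 min was measured by TMTpro 16plex LC-MS/MS with channel sums equalised. Reported thermal stability, relative to control samples and from duplicates, is a log2 fold change.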

[2] = compound: Cc1cccc(CC(=O)N2CCc3c2ccc(-c2cn(C)c4ncnc(N)c24)c3F)n1
In short: as §1

[3] = compound: Cc1cn(-c2cc(NC(=O)c3ccc(C)c(Nc4nccc(-c5cccnc5)n4)c3)cc(C(F)(F)F)c2)cn1 [nilotinib]
In short: as §1

[4] = compound: Cc1nc(Nc2n[nH]c3c2CN(C(=O)N[C@H](CN(C)C)c2ccccc2)C3(C)C)c2sccc2n1
In short: as §1

[5] = compound: Cc1nc(Nc2ncc(C(=O)Nc3c(C)cccc3Cl)s2)cc(N2CCN(CCO)CC2)n1 [dasatinib]
In short: as §1

[6] = compound: Cc1ncc(-c2ccnc(Nc3ccc(S(C)(=O)=O)cc3)n2)n1C(C)C
In short: as §1

[7] = compound: Cn1cc(-c2ccc3c(c2)CCN3C(=O)Cc2cccc(C(F)(F)F)c2)c2c(N)ncnc21
In short: as §1

[8] = compound: Cn1cc(-c2ccc3nnc(C(F)(F)c4ccc5ncccc5c4)n3n2)cn1
In short: as §1

[9] = compound: Cn1cncc1[C@@](N)(c1ccc(Cl)cc1)c1ccc2c(c1)c(-c1cccc(Cl)c1)cc(=O)n2C [tipifarnib]
In short: as §1

[10] = compound: FC(F)(F)c1ccc(/C=C/c2nc(COc3ccc(CCCCn4ccnn4)cc3)co2)cc1 [mubritinib]
In short: as §1

[11] = compound: NC(=O)Nc1cc(-c2cccc(F)c2)sc1C(=O)N[C@H]1CCCNC1
In short: as §1

[12] = compound: NC(=O)c1cnc(N[C@@H]2CCCC[C@@H]2N)nc1Nc1cccc(-n2nccn2)c1
In short: as §1

[13] = compound: NC1(c2ccc(-c3nc4ccn5c(=O)[nH]nc5c4cc3-c3ccccc3)cc2)CCC1
In short: as §1

[14] = compound: NCC(=O)Nc1ccc(-n2nc(C(F)(F)F)cc2-c2ccc3c(ccc4ccccc43)c2)cc1
In short: as §1

[15] = compound: Nc1ccccc1NC(=O)c1ccc(CNC(=O)OCc2cccnc2)cc1 [entinostat]
In short: as §1

[16] = compound: O=C(CCCCCCC(=O)Nc1ccccc1)NO [vorinostat]
In short: as §1

[17] = compound: O=C(CCCCCCNC(=O)c1cnc(N(c2ccccc2)c2ccccc2Cl)nc1)NO [citarinostat]
In short: as §1

[18] = compound: O=C1NC(=O)C(c2cnc3ccccn23)=C1c1cn2c3c(cc(F)cc13)CN(C(=O)N1CCCCC1)CC2
In short: as §1

[19] = compound: c1cc(OCCN2CCCCC2)cc(-c2n[nH]c3ccc(-c4nnc[nH]4)cc23)c1
In short: as §1

[20] = compound: O=C(O)c1ccc2c(c1)nc(Nc1cccc(Cl)c1)c1ccncc12 [silmitasertib]
In short: as §1

UniProt Q9Y5P4, sequence (Q9Y5P4 whole entry, looked up): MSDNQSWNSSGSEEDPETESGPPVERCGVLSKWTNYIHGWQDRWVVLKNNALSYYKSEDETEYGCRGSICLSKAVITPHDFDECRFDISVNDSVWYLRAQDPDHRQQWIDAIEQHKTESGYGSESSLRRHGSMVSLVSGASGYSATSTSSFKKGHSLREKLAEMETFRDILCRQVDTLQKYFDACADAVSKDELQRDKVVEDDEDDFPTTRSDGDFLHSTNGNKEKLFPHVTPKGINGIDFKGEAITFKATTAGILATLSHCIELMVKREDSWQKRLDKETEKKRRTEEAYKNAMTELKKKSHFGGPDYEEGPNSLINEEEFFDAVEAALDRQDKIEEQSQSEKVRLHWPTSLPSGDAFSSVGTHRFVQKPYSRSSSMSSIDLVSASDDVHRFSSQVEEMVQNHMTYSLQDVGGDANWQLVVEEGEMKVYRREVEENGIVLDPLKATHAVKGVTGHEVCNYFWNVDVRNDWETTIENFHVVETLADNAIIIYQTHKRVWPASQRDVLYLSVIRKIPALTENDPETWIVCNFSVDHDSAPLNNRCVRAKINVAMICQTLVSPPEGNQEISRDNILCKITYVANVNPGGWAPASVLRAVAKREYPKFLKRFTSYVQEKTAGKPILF
UniProt P86791, sequence (P86791 whole entry, looked up): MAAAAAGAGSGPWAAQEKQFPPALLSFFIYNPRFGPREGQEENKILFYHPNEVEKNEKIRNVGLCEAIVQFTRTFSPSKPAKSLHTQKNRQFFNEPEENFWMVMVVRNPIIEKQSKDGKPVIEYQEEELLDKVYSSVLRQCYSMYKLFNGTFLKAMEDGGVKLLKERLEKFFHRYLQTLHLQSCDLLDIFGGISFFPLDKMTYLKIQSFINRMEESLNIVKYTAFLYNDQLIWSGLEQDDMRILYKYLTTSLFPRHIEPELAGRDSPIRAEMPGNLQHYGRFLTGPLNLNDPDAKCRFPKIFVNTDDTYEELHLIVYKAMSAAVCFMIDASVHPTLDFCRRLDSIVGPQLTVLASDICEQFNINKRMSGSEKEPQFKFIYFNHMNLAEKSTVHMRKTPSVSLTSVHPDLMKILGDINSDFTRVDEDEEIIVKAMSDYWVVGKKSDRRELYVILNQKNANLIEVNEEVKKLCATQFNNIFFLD
UniProt O95628, sequence (O95628 whole entry, looked up): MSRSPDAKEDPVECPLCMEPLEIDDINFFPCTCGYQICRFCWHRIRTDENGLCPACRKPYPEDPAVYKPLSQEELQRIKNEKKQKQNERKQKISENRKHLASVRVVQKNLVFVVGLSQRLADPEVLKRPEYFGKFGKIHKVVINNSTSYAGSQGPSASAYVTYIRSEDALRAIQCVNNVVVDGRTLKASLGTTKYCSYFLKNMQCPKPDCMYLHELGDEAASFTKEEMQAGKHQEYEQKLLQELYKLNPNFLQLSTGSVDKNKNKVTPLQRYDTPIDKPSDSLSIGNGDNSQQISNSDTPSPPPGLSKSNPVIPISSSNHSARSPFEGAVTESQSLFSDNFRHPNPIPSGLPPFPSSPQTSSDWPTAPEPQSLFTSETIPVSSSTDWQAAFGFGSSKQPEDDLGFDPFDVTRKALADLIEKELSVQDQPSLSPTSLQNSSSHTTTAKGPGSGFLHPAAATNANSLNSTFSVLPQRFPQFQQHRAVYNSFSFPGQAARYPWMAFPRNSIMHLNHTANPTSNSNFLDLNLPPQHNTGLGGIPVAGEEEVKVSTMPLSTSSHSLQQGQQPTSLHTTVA
UniProt Q6NZI2, sequence (Q6NZI2 whole entry, looked up): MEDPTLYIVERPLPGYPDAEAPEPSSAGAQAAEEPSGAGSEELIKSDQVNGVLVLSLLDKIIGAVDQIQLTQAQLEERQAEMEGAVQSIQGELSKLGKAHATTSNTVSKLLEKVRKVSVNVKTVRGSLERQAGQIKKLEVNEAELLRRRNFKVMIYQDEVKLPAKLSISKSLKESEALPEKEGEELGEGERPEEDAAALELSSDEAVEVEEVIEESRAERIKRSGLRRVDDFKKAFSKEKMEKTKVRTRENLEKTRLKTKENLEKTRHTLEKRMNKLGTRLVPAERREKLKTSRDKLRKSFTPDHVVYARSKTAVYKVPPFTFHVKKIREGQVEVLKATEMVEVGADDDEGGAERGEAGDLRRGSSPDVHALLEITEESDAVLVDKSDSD
UniProt Q7L3B6, sequence (Q7L3B6 whole entry, looked up): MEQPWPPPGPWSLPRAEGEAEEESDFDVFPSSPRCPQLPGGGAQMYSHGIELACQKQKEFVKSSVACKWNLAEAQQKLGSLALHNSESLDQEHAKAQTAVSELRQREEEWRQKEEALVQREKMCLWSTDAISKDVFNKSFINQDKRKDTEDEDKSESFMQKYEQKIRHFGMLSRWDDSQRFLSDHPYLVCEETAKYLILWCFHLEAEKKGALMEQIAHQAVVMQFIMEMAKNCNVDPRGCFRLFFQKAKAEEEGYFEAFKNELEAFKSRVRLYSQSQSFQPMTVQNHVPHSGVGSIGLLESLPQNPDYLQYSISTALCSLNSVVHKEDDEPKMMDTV
UniProt O95319, sequence (O95319 whole entry, looked up): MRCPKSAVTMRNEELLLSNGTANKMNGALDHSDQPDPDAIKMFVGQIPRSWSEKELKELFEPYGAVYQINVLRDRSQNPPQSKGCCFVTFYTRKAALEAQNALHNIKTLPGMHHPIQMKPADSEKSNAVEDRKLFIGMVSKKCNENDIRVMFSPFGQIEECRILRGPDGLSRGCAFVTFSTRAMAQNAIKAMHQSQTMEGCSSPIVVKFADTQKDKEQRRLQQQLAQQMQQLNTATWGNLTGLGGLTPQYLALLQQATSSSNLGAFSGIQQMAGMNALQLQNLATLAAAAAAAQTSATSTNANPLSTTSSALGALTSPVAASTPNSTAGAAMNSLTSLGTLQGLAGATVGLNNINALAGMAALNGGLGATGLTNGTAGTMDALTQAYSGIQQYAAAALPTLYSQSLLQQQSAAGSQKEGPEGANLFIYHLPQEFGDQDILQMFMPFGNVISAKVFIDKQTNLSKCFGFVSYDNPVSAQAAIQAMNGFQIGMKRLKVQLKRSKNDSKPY
UniProt Q13137, sequence (Q13137 whole entry, looked up): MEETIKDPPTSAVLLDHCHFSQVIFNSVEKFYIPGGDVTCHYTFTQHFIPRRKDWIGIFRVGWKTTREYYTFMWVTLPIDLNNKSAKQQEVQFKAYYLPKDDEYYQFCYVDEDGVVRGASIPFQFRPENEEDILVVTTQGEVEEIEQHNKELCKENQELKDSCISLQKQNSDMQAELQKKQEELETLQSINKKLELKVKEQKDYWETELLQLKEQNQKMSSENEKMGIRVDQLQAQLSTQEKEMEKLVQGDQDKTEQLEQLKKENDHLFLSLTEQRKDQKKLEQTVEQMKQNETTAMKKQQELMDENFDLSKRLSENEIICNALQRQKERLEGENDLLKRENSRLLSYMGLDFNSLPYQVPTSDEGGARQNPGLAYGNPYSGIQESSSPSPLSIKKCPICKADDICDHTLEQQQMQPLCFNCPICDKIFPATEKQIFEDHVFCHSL
UniProt P06493, sequence (P06493 whole entry, looked up): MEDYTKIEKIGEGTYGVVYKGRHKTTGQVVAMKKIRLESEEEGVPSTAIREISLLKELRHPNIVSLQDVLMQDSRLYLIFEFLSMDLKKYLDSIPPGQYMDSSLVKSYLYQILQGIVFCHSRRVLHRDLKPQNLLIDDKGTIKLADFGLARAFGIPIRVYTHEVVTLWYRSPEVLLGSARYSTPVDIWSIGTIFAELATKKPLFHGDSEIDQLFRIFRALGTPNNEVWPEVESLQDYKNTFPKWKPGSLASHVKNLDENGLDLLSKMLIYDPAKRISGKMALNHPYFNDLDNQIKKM

| Target | log2 fold change [1] | log2 fold change [2] | log2 fold change [3] | log2 fold change [4] | log2 fold change [5] | log2 fold change [6] | log2 fold change [7] | log2 fold change [8] | log2 fold change [9] | log2 fold change [10] | log2 fold change [11] | log2 fold change [12] | log2 fold change [13] | log2 fold change [14] | log2 fold change [15] | log2 fold change [16] | log2 fold change [17] | log2 fold change [18] | log2 fold change [19] | log2 fold change [20] |
| --- | --- | --- | --- | --- | --- | --- | --- | --- | --- | --- | --- | --- | --- | --- | --- | --- | --- | --- | --- | --- |
| CDK1 (UniProt P06493) | 0.002 | -0.022 | 0.022 | -0.196 | -0.092 | -0.199 | -0.067 | -0.023 | -0.019 | 0.083 | -0.036 | 0.004 | -0.068 | -0.047 | 0 | 0.05 | 0.051 | -0.079 | -0.032 | – |
| CALCOCO2 isoform 4 (UniProt Q13137) | -0.647 (active) | -0.061 | -0.039 | 0.038 | 0.01 | 0.1 | -0.013 | -0.035 | -0.015 | -0.025 | -0.017 | -0.075 | -0.324 (active) | -0.185 | -0.006 | -0.006 | 0.035 | 0.071 | -0.034 | 0.047 |
| CNOT4 isoform 9 (UniProt O95628) | 0.081 | 0.067 | 0.094 | -0.172 | 0.074 | 0 | 0.096 | 0.036 | -0.019 | 0.055 | – | -0.115 | -0.077 | 0.11 | – | -0.003 | -0.038 | – | 0.178 | 0.024 |
| CAVIN1 (UniProt Q6NZI2) | 0.114 | 0.004 | -0.047 | 0.104 | -0.001 | -0.11 | -0.157 | -0.204 | 0.125 | -0.067 | 0.034 | -0.07 | 0.046 | 0.074 | 0.008 | 0.004 | -0.004 | 0.108 | -0.087 | 0.041 |
| CCZ1 (UniProt P86791) | -0.127 | 0.007 | 0.024 | -0.022 | -0.057 | -0.098 | 0.021 | 0.025 | 0.043 | 0.038 | 0.036 | -0.072 | -0.33 (active) | -0.077 | 0.006 | 0.013 | -0.011 | -0.01 | -0.033 | 0.039 |
| CELF2 isoform 3 (UniProt O95319) | 0.014 | -0.005 | -0.001 | 0.013 | -0.005 | 0.079 | -0.022 | -0.059 | -0.062 | -0.006 | -0.047 | 0.009 | 0.017 | -0.017 | -0.048 | -0.044 | 0 | 0.102 | -0.021 | 0.051 |
| CERT isoform 3 (UniProt Q9Y5P4) | 0.032 | -0.08 | 0.193 | -0.397 (active) | 0.019 | -0.11 | 0.109 | 0.021 | 0.111 | 0.117 | -0.323 (active) | -0.103 | -0.101 | -0.045 | -0.008 | -0.025 | 0.065 | 0 | -0.418 (active) | 0.034 |
| CDC37L1 (UniProt Q7L3B6) | -0.215 | 0.027 | -0.026 | -0.167 | -0.088 | 0.022 | 0.018 | 0.121 | 0.034 | 0.172 | -0.061 | -0.074 | 0.018 | 0.033 | -0.011 | -0.017 | -0.064 | -0.022 | -0.102 | 0.07 |
